From paper PMC7862700, “An all-to-all approach to the identification of sequence-specific readers for epigenetic DNA modifications on cytosine”

Tests used:
Assay in all cases: DAPPL (digital affinity profiling via proximity ligation, sequencing); 10 mM Tris-HCl pH 7.5, 50 mM NaCl, 1 mM DTT, 4% glycerol, room temperature, 30 min; GST-TFs on glutathione beads, 16-mer random dsDNA library, 0.1% formaldehyde crosslink after washing; high values mean tight binding
Details in all cases: protein: recombinant; tags: N-terminal GST; dsDNA, one strand shown
[1] = biological target: T1, FLI1 (Homo sapiens, UniProt Q01543 1-452)
T1 sequence: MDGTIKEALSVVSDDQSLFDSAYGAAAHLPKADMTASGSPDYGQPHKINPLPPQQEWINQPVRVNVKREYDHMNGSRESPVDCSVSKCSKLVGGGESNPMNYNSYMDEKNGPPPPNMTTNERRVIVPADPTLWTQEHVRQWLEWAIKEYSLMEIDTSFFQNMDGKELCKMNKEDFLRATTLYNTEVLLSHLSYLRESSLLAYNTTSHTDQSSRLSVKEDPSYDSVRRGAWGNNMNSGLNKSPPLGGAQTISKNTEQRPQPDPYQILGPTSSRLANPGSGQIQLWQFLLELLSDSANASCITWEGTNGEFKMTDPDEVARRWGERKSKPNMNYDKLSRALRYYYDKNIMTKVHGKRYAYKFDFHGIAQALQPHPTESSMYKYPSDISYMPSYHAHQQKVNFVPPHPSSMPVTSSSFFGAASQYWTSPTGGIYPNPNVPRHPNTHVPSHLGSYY
How it was run: (§1)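 Human transcription factors were made in yeast as GST fusions, captured on glutathione beads and barcoded with DNA. With a tag-only sample included, the pool was incubated with 200 nmole of a random double-stranded 16-mer DNA library in Tris/NaCl/DTT/glycerol buffer at room temperature for 30 min, then crosslinked with 0.1% formaldehyde after washing, ligated by proximity, amplified and sequenced. For binding signal, each hexamer's read frequency for a factor is divided by its frequency for the tag-only sample.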

[2] = biological target: T2, ELK1 (Homo sapiens, UniProt P19419 1-428)
T2 sequence: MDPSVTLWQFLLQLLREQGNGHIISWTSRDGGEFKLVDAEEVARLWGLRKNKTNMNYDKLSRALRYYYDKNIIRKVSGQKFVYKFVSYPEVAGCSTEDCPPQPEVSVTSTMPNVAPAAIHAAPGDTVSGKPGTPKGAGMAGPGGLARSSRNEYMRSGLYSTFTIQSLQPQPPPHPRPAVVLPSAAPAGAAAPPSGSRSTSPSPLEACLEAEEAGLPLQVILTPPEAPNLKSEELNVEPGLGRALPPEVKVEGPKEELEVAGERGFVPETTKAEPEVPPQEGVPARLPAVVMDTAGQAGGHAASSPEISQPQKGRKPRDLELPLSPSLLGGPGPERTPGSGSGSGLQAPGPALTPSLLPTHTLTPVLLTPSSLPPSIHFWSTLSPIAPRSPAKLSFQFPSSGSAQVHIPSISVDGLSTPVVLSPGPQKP
How it was run: as §1

[3] = biological target: T3, GABPA (Homo sapiens, UniProt Q06546 1-454)
T3 sequence: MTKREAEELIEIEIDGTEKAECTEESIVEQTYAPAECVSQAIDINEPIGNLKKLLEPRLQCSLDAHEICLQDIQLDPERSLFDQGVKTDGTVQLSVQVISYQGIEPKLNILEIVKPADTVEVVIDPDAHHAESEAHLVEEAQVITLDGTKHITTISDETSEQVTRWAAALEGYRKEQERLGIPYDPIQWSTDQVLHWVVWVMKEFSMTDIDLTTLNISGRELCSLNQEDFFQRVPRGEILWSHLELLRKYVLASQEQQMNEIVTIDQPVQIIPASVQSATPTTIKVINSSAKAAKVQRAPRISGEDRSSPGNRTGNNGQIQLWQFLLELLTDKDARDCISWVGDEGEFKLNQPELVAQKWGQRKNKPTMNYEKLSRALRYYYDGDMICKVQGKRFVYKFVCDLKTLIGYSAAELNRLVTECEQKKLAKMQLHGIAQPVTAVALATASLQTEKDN
How it was run: as §1

[4] = biological target: T4, ERG (Homo sapiens, UniProt P11308 1-479)
T4 sequence: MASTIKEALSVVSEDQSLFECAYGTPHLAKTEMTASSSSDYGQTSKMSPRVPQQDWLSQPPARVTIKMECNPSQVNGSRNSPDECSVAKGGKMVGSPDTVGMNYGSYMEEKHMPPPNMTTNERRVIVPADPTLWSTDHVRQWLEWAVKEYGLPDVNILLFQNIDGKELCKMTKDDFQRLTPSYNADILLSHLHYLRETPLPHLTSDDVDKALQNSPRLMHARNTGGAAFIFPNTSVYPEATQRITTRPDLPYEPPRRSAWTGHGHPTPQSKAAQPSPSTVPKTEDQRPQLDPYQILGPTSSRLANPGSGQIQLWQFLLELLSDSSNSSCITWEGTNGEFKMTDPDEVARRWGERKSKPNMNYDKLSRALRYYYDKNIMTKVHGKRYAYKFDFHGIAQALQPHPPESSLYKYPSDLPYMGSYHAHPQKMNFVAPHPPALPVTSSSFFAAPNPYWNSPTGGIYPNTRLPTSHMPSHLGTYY
How it was run: as §1

[5] = biological target: ELF1 (Homo sapiens, UniProt P32519 1-619)
How it was run: as §1

[6] = biological target: T5, EHF (Homo sapiens, UniProt Q9NZC4 1-300)
T5 sequence: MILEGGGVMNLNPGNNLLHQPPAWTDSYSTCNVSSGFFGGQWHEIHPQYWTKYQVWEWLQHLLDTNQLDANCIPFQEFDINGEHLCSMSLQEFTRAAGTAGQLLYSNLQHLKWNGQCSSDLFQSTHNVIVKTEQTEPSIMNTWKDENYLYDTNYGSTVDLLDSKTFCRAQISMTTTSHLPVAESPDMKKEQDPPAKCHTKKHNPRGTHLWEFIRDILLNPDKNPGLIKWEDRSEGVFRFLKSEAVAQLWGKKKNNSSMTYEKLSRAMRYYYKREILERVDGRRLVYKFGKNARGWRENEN
How it was run: as §1

[7] = biological target: SPI1 (Homo sapiens, UniProt P17947 1-270)
How it was run: as §1

[8] = biological target: SPIB (Homo sapiens, UniProt Q01892 1-262)
How it was run: as §1

[9] = biological target: T6, ELK3 (Homo sapiens, UniProt P41970 1-407)
T6 sequence: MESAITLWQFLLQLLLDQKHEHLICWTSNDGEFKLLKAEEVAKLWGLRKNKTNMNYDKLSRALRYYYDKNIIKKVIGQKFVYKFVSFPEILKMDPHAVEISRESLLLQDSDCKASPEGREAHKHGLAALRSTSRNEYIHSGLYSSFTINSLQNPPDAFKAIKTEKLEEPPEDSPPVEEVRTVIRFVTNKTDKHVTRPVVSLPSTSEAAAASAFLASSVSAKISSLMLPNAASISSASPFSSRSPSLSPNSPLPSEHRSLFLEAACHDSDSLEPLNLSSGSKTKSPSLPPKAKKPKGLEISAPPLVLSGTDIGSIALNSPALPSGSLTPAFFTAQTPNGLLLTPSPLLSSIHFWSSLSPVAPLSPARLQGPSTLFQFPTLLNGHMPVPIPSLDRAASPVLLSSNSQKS
How it was run: as §1

SPIB, sequence (Q01892 whole entry): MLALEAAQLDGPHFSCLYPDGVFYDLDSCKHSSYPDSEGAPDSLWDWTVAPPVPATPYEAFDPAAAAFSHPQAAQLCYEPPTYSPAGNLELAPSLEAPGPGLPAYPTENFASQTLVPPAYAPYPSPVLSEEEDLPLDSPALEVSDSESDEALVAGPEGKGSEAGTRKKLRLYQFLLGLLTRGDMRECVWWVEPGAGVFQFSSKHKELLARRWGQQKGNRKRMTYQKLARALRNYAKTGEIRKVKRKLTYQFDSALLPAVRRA
ELF1, sequence (P32519 whole entry): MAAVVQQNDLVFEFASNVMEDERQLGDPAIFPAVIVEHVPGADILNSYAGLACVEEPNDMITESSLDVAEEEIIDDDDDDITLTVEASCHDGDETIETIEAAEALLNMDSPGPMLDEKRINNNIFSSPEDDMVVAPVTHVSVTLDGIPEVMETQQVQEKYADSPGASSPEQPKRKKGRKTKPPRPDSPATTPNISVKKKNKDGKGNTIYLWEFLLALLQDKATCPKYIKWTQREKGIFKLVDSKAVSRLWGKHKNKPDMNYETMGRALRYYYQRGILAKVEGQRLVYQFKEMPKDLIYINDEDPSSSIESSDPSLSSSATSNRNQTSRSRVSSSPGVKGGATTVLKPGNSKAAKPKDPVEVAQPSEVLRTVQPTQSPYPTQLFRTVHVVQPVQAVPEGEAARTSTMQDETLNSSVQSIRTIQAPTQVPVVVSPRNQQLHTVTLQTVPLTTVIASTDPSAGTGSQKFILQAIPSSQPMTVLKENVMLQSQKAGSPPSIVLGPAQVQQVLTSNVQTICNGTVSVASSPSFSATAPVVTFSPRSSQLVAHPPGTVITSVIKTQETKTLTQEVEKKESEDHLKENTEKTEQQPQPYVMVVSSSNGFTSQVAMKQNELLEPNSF

Which results are given for AACTTC?
binding signal [1]: 2.4 fold enrichment (6-mer frequency, TF over GST control); binding signal [2]: 2.53 fold enrichment (6-mer frequency, TF over GST control); binding signal [3]: 2.41 fold enrichment (6-mer frequency, TF over GST control); binding signal [4]: 2.73 fold enrichment (6-mer frequency, TF over GST control); binding signal [5]: 2.47 fold enrichment (6-mer frequency, TF over GST control); binding signal [6]: 2.5 fold enrichment (6-mer frequency, TF over GST control); binding signal [7]: 3.04 fold enrichment (6-mer frequency, TF over GST control); binding signal [8]: 2.77 fold enrichment (6-mer frequency, TF over GST control); binding signal [9]: 2.72 fold enrichment (6-mer frequency, TF over GST control)
